SMARCA2 activ – SMARCA2 function activation, primary screen; activation, % at 9.1 µM; MG213 cells, MMTV-luciferase reporter, dexamethasone, overnight; actives 1% (n = 370,000); in the data active means activation above about 7.8%
NR3A LBD binder – modulators (binders) of human NR3A ligand-binding domain; NR3A LBD differential scanning fluorimetry, Tm shift; 0% = protein alone, 100% = glycine-bound protein; Tm shift relative to glycine control, % at 25 µM; actives 2.5% (n = 340,000);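 active means melting temperature shift of at least 10% of the positive control shift, at one fixed dose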
NadD inh – blocks S. aureus nicotinate mononucleotide adenylyltransferase. purified NadD enzyme, colorimetric absorbance read-out. inhibition, % at 20 µM. actives 0.78% (n = 360,000); in the data active means inhibition above about 26%
Vif inh – blocks HIV Vif function; HEK293T cells, Vif self-association by quenched fluorescence, imaging, 24 h; inhibition, % at 7.49 µM; actives 0.35% (n = 340,000); AID 602346; in the data active means inhibition above about 50%, passing the limit was not always enough; inconclusive means no clear call, values can overlap the other calls; inactive means below about 31%
esBAF inh – SWI/SNF esBAF complex inhibition; mouse ES cells, Bmi1-luciferase knock-in reporter, 24 h; 100% = twice the neutral-well signal; reporter increase, % at 12.5 µM; actives 2% (n = 350,000); in the data active means activation above about 40%; inconclusive means no clear call, values can overlap the other calls;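 further: a rise in the Bmi1 reporter signal indicates esBAF inhibition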
SKN-1 inh – inhibitors of C. elegans SKN-1; inhibition, % at 21.8 µM; C. elegans VP596 Pgst-4::GFP/RFP ratio, acrylamide-induced, 24 h; AID 624304; actives 0.49% (n = 360,000);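 active means interference check ratio from 0.5 to 1.5 plus GFP to RFP signal ratio inhibition reaching or exceeding a fixed threshold, cut at about 30% in these data, passing the limit was not always enough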
Hits are given with their value; . = inactive; ? = inconclusive; / = no result shown. A selection: hits, their analogues and other compounds. The true share with any hit is near 5.2%.

SMILES	SMARCA2 activ	NR3A LBD binder	NadD inh	Vif inh	esBAF inh	SKN-1 inh
Cc1cnc(NC(=O)c2cc3c(C)nn(-c4ccccc4)c3s2)s1	.	.	.	53	.	.
COc1ccc(S(=O)(=O)N[C@@H]2CC[C@H](CC(=O)N3CCC(Cc4ccccc4)CC3)O[C@H]2CO)cc1	/	/	/	/	.	/
Cc1cc(O)c(C(C)C)cc1NC(=O)Nc1ccc([N+](=O)[O-])cc1	.	.	.	.	/	44
C[C@H](CO)N1C[C@H](C)[C@@H](CN(C)C(=O)NC2CCCCC2)OCCCC[C@H](C)Oc2ccc(NC(=O)CCCN(C)C)cc2C1=O	/	/	/	/	.	/
C[C@@H]1CN([C@H](C)CO)C(=O)Cc2cc(NC(=O)C3CC3)ccc2O[C@H]1CN(C)C(=O)Nc1cccc2ccccc12	/	/	/	/	.	/
CC(=O)c1sc(=S)n(-c2ccccc2)c1C	.	.	.	.	.	.
COCC(=O)Nc1nc2ccccc2s1	.	.	.	.	.	.
CCOc1ccc(S(=O)(=O)N2CCC(C(=O)N3CCN(C)CC3)CC2)cc1Cl	.	.	.	.	.	.
CCOC(=O)N/N=C\c1ccc(-c2cc(Cl)ccc2Cl)o1	.	.	.	.	.	.
CC(C)(C)c1ccc(C(=O)N2CCCC2)s1	.	.	.	.	46.6	.
Cc1ccc(C(C)C)cc1NC(=O)Nc1ccc([N+](=O)[O-])cc1	.	25	.	.	/	.
COc1ccc(CCN2C(=S)N(C)C(=O)C2CC(=O)Nc2ccc(OC)cc2)cc1 (stereo not given)	.	.	.	.	.	.
Nc1cccc(C#Cc2ccc3c(=O)c4ccccc4oc3c2)c1	.	.	.	.	53	.
C[C@H](O)C#Cc1cnc2c(c1)C(=O)N([C@@H](C)CO)C[C@H](C)[C@@H](CN(C)C(=O)Cc1ccncc1)O2	/	/	/	/	.	/
Cn1c(C(=O)NCc2ccco2)cc2c(=O)[nH]c3ccccc3c21	.	24	.	.	.	.
CCCNC(=O)N[C@H]1C=C[C@@H](CC(=O)NCCc2ccccc2)O[C@H]1CO	/	/	/	/	.	/
CSc1ccc(CNc2ccc(C)c(C)c2)cc1	.	.	.	.	59	.
Cc1cc(C(=O)N2CCN(c3ccc([N+](=O)[O-])cc3)CC2)co1	.	.	.	86	/	.
CCOC(=O)c1ccc2c(c1)nc(-c1ccccn1)n2CC	.	.	.	.	73	.
COc1ccc(N2C(=O)c3cccc4cccc(c34)C2=O)cc1	.	.	.	.	.	.
c1ccc(Nc2ccnc(Nc3ccccc3)n2)cc1	.	.	.	.	45.3	.
Fc1ccc(CNc2ncnc3c2cnn3-c2ccccc2)cc1	.	.	.	.	48.7	.
Cc1ccc(S(=O)(=O)N[C@@H]2CC[C@H](CCNC(=O)CN3CCOCC3)O[C@H]2CO)cc1	/	/	/	/	.	/
Cn1cnc(S(=O)(=O)Nc2ccc(Cl)c(C(F)(F)F)c2)c1	.	13.7	.	.	.	.
c1ccc2c(Nc3nc4c(s3)CCCC4)cccc2c1	.	.	.	.	.	45
SMILES	SMARCA2 activ	NR3A LBD binder	NadD inh	Vif inh	esBAF inh	SKN-1 inh
Cc1cccc(/N=C/c2c(O)[nH]c3ccccc23)n1	.	.	.	.	74	.
Cc1ccc(NC(=O)c2cc(F)c(F)cc2Cl)nc1	.	.	.	.	44	.
CCC(=O)Nc1ccc(NC(=S)NC(=O)/C=C/c2ccccc2)cc1	.	14.7	.	.	/	.
O=C(NCc1ccccc1Cl)c1ccc(S(=O)(=O)Nc2cccc(C(F)(F)F)c2)cc1	.	25	.	.	/	.
CS(=O)(=O)Nc1ccc2c(c1)[C@H]1C[C@@H](CC(=O)NCc3ccc(-c4ccccc4)cc3)O[C@H](CO)[C@H]1O2	/	/	/	/	.	/
CN(C)c1ccc(-c2csc(C(C)(O)c3ccccc3)n2)cc1 (stereo not given)	.	/	.	.	56.1	.
O=c1c2ccccc2ccc2ccccc12	.	.	.	.	.	35
COc1ccccc1COC(=O)CN1C(=O)NC2(CCCCC2C)C1=O (stereo not given)	.	.	.	.	.	.
O=C(Nc1ccc(S(=O)(=O)NC2=NCCCCC2)cc1)c1cc(S(=O)(=O)N2CCOCC2)ccc1F	.	22	.	/	.	.
COc1ccc(/C=N/NC(=O)c2ccc(NC(=O)c3cccc([N+](=O)[O-])c3)cc2)c(OC)c1	.	18	.	.	.	.
COc1cc([N+](=O)[O-])cc(/C=N/NC(=O)c2ccc(NC(=O)c3ccc(C)cc3)cc2)c1O	.	21	82	.	.	.
CC1CCN(C(=O)COC(=O)c2cc3ccccc3oc2=O)CC1	.	.	.	.	.	.
CN(C)C(=O)C[C@H]1CC[C@H]2[C@H](COc3ccc(NC(=O)NCc4ccccc4)cc3C(=O)N2C)O1	/	/	/	/	.	/
CCC(C)(C)c1ccc2c(c1)C(=O)c1ccccc1C2=O	.	.	.	.	.	.
COc1ccc(S(=O)(=O)N(C)C[C@H]2OCCCC[C@H](C)Oc3ccc(NC(=O)CCCN(C)C)cc3C(=O)N([C@@H](C)CO)C[C@H]2C)cc1	/	/	/	/	.	/
COc1cc(NC(=O)c2ccc(NS(=O)(=O)c3c(C)noc3C)cc2)cc(OC)c1	.	19	.	.	.	.
Cn1cnc(S(=O)(=O)N[C@@H]2CC[C@H](CC(=O)NCC3CC3)O[C@@H]2CO)c1	/	/	/	/	.	/
O=C(C[C@H]1CC[C@H]2[C@@H](COC[C@@H](O)CN2S(=O)(=O)c2ccc(Oc3ccccc3)cc2)O1)NCCN1CCCCC1	/	/	/	/	.	/
COc1cccc(OCc2cc(C(=O)N3CCCC3c3ccccn3)no2)c1 (stereo not given)	.	.	.	.	60	.
COc1cc(/C=C2\SC(=Nc3ccccc3)N(CCc3c[nH]c4ccccc34)C2=O)ccc1OC(C)C(=O)O (stereo not given)	.	.	.	.	/	.
Cc1c(CC(=O)NC(C)C)c(=O)oc2cc3c(cc12)CCC(C)(C)O3	.	.	.	.	49	.
Cc1ccc(NC(=O)N(C2=NCC(C)S2)c2ccccc2)cc1 (stereo not given)	.	.	.	.	43.3	.
COc1ccc(Nc2cc(Nc3cccc(OC)c3)ncn2)cc1	.	27.4	.	.	.	.
CC(=O)NCCc1ccc(C(=O)COC(=O)c2ccc(C)s2)cc1	.	/	.	/	.	.
COc1c(C(CC(C)C)OC(C)=O)ccc2c1C(=O)OCc1cc(C)cc(O)c1O2 (stereo not given)	.	.	.	.	.	.
O=C(C[C@H]1C[C@H]2c3cc(NC(=O)C4CCOCC4)ccc3O[C@H]2[C@H](CO)O1)NCc1ccccc1	/	/	/	/	.	/
Cn1c(SCC(=O)Nc2cccc(F)c2)nc2c([nH]c3ccccc32)c1=O	.	29	.	/	/	.
N/C(=N\OC(=O)COc1ccc2ccccc2c1Br)c1ccccn1	.	.	.	.	85	.
CCC(CO)Nc1ccn2nc(-c3ccccc3)cc2n1 (stereo not given)	.	/	.	.	69.2	.
Cc1ccccc1-c1cnc2c(c1)C(=O)N([C@@H](C)CO)C[C@@H](C)[C@@H](CN(C)Cc1ccncc1)O2	/	/	/	/	.	/
